Experimental findings from PubChem BioAssay (NCATS) are described below.

Where “and” joins values, the source holds several entries; their conditions need not be identical. Identical values can stand only once. Records with an inconclusive call do not appear. Unmarked numbers belong to inactive results. Calls of active or inactive are those of the source. Calls follow the shape of the dose curve; as a rule, active = well fitted cell-killing curve with a large enough effect; inconclusive = small, poorly fitted or top-dose-only effect, or effect the other way; inactive = no such curve, though single readings can be large or run the other way.
Potency is read from the fitted curve at half-maximal effect.

A short description of the assay: Viability qHTS for spleen associated tyrosine kinase inhibitor (SYKi) drug resistant MV4-11 cells (AID 1963824). Also: nearly all actives have a fitted effect of over 35% in size. Particulars: SYKi-resistant MV4-11 viability, CellTiter-Glo, 72 h; series mostly up to 45 µM. A digest of the protocol:
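CellTiter-Glo luminescence, read 10 min after reagent addition, reports viability after a 72 hr compound exposure. Cells are an MV4-11 line made resistant to SYK inhibition, seeded at 500 per well onto compound-containing plates.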
On the technique in general: Quantitative high-throughput screening tests each substance at several concentrations.
Regarding `COC(=O)c1cc(OC)cc(OC)c1C(=O)c1c(OC)cc2c(c1O)C1CCCC(C)(O2)O1` (stereo not given), the Potency was 7.09 µM (active). In the case of `C=C1C(=O)O[C@@H]2/C=C(\CO)CC/C=C(/C=O)C[C@H](O)[C@@H]12`, the Potency is 3.26 µM (active). Same read-out and setting: in the case of `COc1ccccc1NC(=O)Nc1ccc2ccccc2c1` it was 20.6 µM (active). `O=C(c1ccc2nccnc2c1)N1CCCCC1`: the Potency result was “inactive”.

As to `O=C(c1ccccc1)c1ccc2nc(NC(=O)c3csc(C4CCN(c5ncnc6ccsc56)CC4)n3)[nH]c2c1`, the Potency was 2.31 µM (active). With `C[C@@]12CC3(S(=O)(=O)O)OC(O1)[C@]1(COC(=O)c4ccccc4)[C@H]3C[C@]21O[C@@H]1O[C@H](CO)[C@@H](O)[C@H](O)[C@H]1O`, the Potency entry is “inactive”. Still for that read-out and setting: the result for `COc1ccc(C2(O)CCC(N3CC[C@@H](NC(=O)CNC(=O)c4cccc(C(F)(F)F)c4)C3)CC2)cn1` (stereo not given in full) reads “inactive”; that for `CC1C(=O)OCC2=CC[N+]3([O-])CCC(OC(=O)C(C)(O)C1(C)O)C23` (stereo not given), “inactive”.

Take `COC(=O)C[C@H]1C(C)(C)[C@H](OC(=O)c2ccccc2)C2CC3=C4CC(=O)O[C@@H](c5ccoc5)[C@]4(C)CCC3[C@@]1(C)C2=O` (stereo not given in full): the Potency is 10 µM (active). In the case of `OCC(O)CCO/N=C1/C(c2c(O)[nH]c3ccccc23)=Nc2ccccc21` (stereo not given), the Potency was 0.0517 µM (active). As for `C=C1CC/C=C(/CO)C(=O)C[C@@H]2[C@@H]1CC2(C)C`, the Potency result is “inactive”. As to `COc1ccc(C2(CNC(=O)[C@](C)(Cc3c[nH]c4ccccc34)NC(=O)Nc3ccc([N+](=O)[O-])cc3)CCCCC2)nc1`, the Potency is 20.6 µM (active). Turning to `COC(=O)C1=CO[C@@H](O[C@@H]2O[C@H](CO)[C@@H](O)[C@H](O)[C@H]2O)[C@@H]2C(CO)=CC[C@]12O`, the Potency entry was “inactive”. Same read-out and setting: the result for `CC1(C)C2CC[C@@]34CC(CC[C@H]3[C@]2(C)CC[C@@H]1O[C@@H]1O[C@H](CO)[C@@H](O)[C@H](O)[C@H]1O)[C@](C)(O)C4` (stereo not given in full) reads “inactive”; that for `O=C1C[C@]23C=CCN4CCC5c6cc7c(cc6N1[C@@]5(CC2)C43)OCO7` (stereo not given in full), 14.3 µM (active); that for `CCOc1ccc(-n2c([C@@H](C)N(Cc3cccnc3)C(=O)Cc3ccc(OC(F)(F)F)cc3)nc3ncccc3c2=O)cc1`, 16.4 µM (active). As for `O=C(O)c1ccccc1C(=O)Nc1ccc(S(=O)(=O)Nc2nccs2)cc1`, the Potency entry is “inactive”.

In the case of `C=C1CCCC2(C)CCC(C(C)(C)OC3OC(C)C(O)C(O)C3OC(=O)/C(C)=C\C)CC12` (stereo not given), the Potency is 8.93 µM (active). For `O=C(NO)c1cnc(N2CCN(S(=O)(=O)c3ccc4ccccc4c3)CC2)nc1`, the Potency result is “inactive”. With `Cc1cnc(-c2ccccc2C(C)C)nc1NCc1ccc(-n2ccnn2)cc1`, the Potency was 16.4 µM (active) and 14.8 µM (active).

Turning to `COc1cc2c(cc1OC)N1C(=O)C[C@]34C=CCN5CC[C@@H]2[C@@H](CC3)[C@]514`, the Potency is 8.05 µM (active).

For `COc1ccccc1Oc1c(NS(=O)(=O)c2ccc(C)cn2)nc(-c2ccncc2)nc1OC`, the Potency result was “inactive”.

In the case of `COc1cc2ncnc(Nc3ccc(Oc4ccccc4)cc3)c2cc1OC`, the Potency is 0.291 µM (active). As for `CN(C)c1nc(NC2CCC(NCCc3ccc(Br)cc3OC(F)(F)F)CC2)nc2ccccc12` (stereo not given), the Potency was 0.651 µM (active).

`NC(=O)C1=CC2C3C=CC2C(OC3=O)O1` (stereo not given): the Potency was 26.6 µM (active). Regarding `O=C(Nc1ccc(S(=O)(=O)Nc2nccs2)cc1)c1cc(-c2ccccc2)nc2ccccc12`, the Potency is 16.4 µM (active). For `Cc1c(-c2ccc3c(c2)OCO3)oc2ccc(C(O)C(C)O)cc12` (stereo not given), the Potency was 12.8 µM (active).

On to `C=C1C(O)C(O)C2(CC3C(C)=CCC4C(C)(CO)CCCC34C)OC2C1O` (stereo not given), for which the Potency entry is “inactive”. In the case of `CC1=C2CC(C)(C)CC2C(O)C2=C(C1)C(=O)OC2O` (stereo not given), the Potency entry was “inactive”.

Regarding `CN(C)CCCNc1c2ccccc2nc2c1[nH]c1ccccc12`, the Potency is 0.731 µM (active).

In the case of `Cc1ccc(CNc2ncnc3ccc(-c4ccc(CO)o4)cc23)o1`, the Potency is 5.17 µM (active). As to `C[C@@H]1O[C@@H](O[C@H]2[C@H](OC(=O)[C@]34CCC(C)(C)C[C@H]3C3=CCC5[C@@]6(C)C[C@H](O)[C@H](O[C@@H]7O[C@H](CO)[C@@H](O[C@@H]8O[C@H](CO)[C@@H](O)[C@H](O)[C@H]8O)[C@H](O)[C@H]7O)[C@@](C)(CO)C6[C@H](O)C[C@@]5(C)[C@]3(C)C[C@H]4O)OC[C@H](O)[C@@H]2O)[C@H](O)[C@H](O)[C@H]1O[C@@H]1OC[C@@H](O)[C@H](O[C@@H]2OC[C@](O)(CO)[C@H]2O)[C@H]1O` (stereo not given in full), the viability, % of control was 108% [at 9.25 µM].

Regarding `C=C1CC2OC(=O)C(COC)C2C(OC(=O)/C(C)=C\C)CC2(C)OC1=CC2=O` (stereo not given), the Potency is 0.805 µM (active). Turning to `CC(C)[C@@H](C)/C=C/[C@@H](C)[C@H]1CC[C@H]2C3=CC=C4C[C@@H](O)CC[C@]4(C)C3=CC[C@]12C`, the Potency is 11.6 µM (active).

Consider `COC(=O)c1ccc2c(c1)[nH]c1ncnc(NCCCN3CCCCC3)c12`, for which the Potency was 9.2 µM (active).

Turning to `NC(N)=NCCC[C@H](NC(=O)c1sccc1NS(=O)(=O)c1cccc2nsnc12)C(=O)O`, the Potency result is “inactive”.

With `C[C@@H]1O[C@@H](O[C@H]2[C@H](O[C@H]3CO[C@@H](O[C@H]4CC[C@@]5(C)C(CC[C@]6(C)C5CC[C@]57OC[C@@]8(CC[C@](C)(CO)CC85)[C@H](O)C[C@]76C)C4(C)C)[C@H](O[C@@H]4O[C@H](CO)[C@@H](O)[C@H](O)[C@H]4O)[C@H]3O)O[C@H](CO)[C@@H](O)[C@@H]2O)[C@H](O)[C@H](O)[C@H]1O` (stereo not given in full), the viability, % of control was 95% [at 9.25 µM].

For `CC1=C(CO)C2(C)CCCC(C)(C)C2C(O)C1O` (stereo not given), the Potency entry is “inactive”.

For the molecule `CC(C)(C)Nc1nc(Nc2ccc(C(N)=O)cc2)cc(N)c1C#N`, the Potency is 2.31 µM (active). The same measure, in the same setting: the result for `COc1c2c(c(C)c3c1C(=O)OC3)OC1(C)CC(O)C(C(C)(C)O)C(C)(CCC(=O)O)C1C2` (stereo not given) reads 3.17 µM (active).
